# “And” between values parts separate entries of the source, which are not always exact repeats. Equal entries are not always repeated. The source made the active and inactive calls.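 How the source made its calls, unless noted: active means mean z-score across replicates of 1.96 or higher in either the MELAS or the Rieske mutant cell line; inactive means the rest.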
# Assays:
# [1] = compounds altering viability of human ES cells (AID 493140; call rule not given here;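 further: cells exposed to compounds for four days before counting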); conditions: human embryonic stem cell survival screen; stronger effect = higher value
# [2] = P. berghei load reduction in hepatocytes – cell-based, HepG2, luciferase luminescence, HepG2 viability, primary screen (AID 624349; in the data active means parasite load remaining mostly below about 12%, no sharp cut-off; inactive means mostly above about 10%;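 further: 100% = mean of DMSO negative control wells on the same plate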); conditions: P. berghei liver stage in HepG2, luciferase luminescence, concentration not given here; parasite load remaining: stronger effect = lower value; viability: measured here: HepG2 viability without parasites
# [3] = Wnt pathway potentiators raising nuclear beta-catenin – imaging, WNT3A-conditioned medium, mouse C2C12, NPC library, primary screen (AID 1117326; in the data active means nuclear beta-catenin stimulation mostly above about 4.2%, no sharp cut-off; inactive means mostly below about 10%); conditions: stronger effect = higher value
# [4] = stimulators of insulin release from INS-1E, primary screen, cell-based, 5 mM glucose, NPC library (AID 1117329;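 active means compound raises insulin release from rat beta cells at 5 mM glucose, no numeric limit stated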); conditions: rat INS-1E insulin secretion, at 10 µM, stronger effect = higher value
# [5] = growth inhibition of GSK3B-pretreated HCT116 cells – cell-based, CellTiter-Glo, 0.2 to 20 µM (AID 1117336;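 active means compounds lowering colon cancer cell viability after pretreatment blocking the GSK3B kinase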); conditions: HCT116 viability after GSK3B inhibitor, at 20 µM, stronger effect = higher value
# [6] = inhibition of endothelial tube formation, primary screen, imaging, VEGF stimulated, CD31 staining, tube area, NPC library (AID 1117340;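 active means compound that reduces growth-factor-driven endothelial tube area in a mixed cell culture, no cutoff stated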); conditions: VEGF-stimulated ADSC/ECFC co-culture, at 10 µM, stronger effect = higher value
# [7] = GLP1 release stimulators, primary, NCI-H716, NPC library (AID 1117341;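 active means compound raises GLP1 secretion from the human gut endocrine cells, with no numeric limit stated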); conditions: NCI-H716 cells, at 10 µM, stronger effect = higher value
# [8] = HCT116 colon cancer cell growth inhibition, primary screen, CellTiter-Glo luminescence, NPC library (AID 1117342;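 active means compounds that lower survival of HCT116 colon cancer cells in the luminescence readout, no numeric limit stated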); conditions: at 20 µM (top of the series)
# [9] = reduced SW480 viability measured with CellTiter-Glo, NPC library, primary (AID 1117343;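 active means compounds that lower viability of the colon cancer cells in the luminescence readout, with no numeric limit stated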); conditions: CellTiter-Glo luminescence; at 20 µM (top of the series) unless noted
# [10] = NPC library primary testing for decreased DLD-1 cell viability via CellTiter-Glo (AID 1117346;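 active means compounds that lower survival of DLD-1 colon cancer cells in the luminescence readout, no cutoff given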); conditions: DLD-1 viability, CellTiter-Glo luminescence; at 20 µM (top of the series)
# [11] = EMT-state selective cytotoxicity in co-culture – imaging, PC-3E GFP, TEM4-18 mCherry, primary screen (AID 1345086;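 active means compounds killing one labelled cell type while sparing the other, by normalised counts and ratio limits, not self-fluorescent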;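 on all read-outs here: cells exposed to compound for 72 h before imaging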;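 on red/green cell ratio (normalised): normalised mesenchymal count divided by normalised epithelial count so high means epithelial killing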); conditions: PC-3E GFP / TEM4-18 mCherry co-culture, imaging cell counts, at 1 µM; for red/green cell ratio (normalised): actives lie on both sides, counts scaled to control wells, 1 = unselective
# [12] = MELAS cybrid and Rieske KO viability enhancers – cell-based, MELAS cybrids, Rieske KO mouse fibroblasts, CellTiter-Glo, primary screen (AID 1508586); conditions: low glucose;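 further: z relative to plate mean and SD of compound and empty wells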
# [13] = molecular target: NAD(+) hydrolase SARM1 (Homo sapiens) (UniProt Q6SZW1); assay: blocking NAD cleavage by SARM1 SAM-TIR – cell lysate, NAD-Glo luminescence (AID 1508614;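 active means compound whose remaining NAD level is above about 45 nM, limit read from the data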); conditions: SAM-TIR HEK293T lysate NADase, at 1 µM, stronger effect = higher value
# NAD(+) hydrolase SARM1 (Homo sapiens), sequence (Q6SZW1 whole entry, looked up): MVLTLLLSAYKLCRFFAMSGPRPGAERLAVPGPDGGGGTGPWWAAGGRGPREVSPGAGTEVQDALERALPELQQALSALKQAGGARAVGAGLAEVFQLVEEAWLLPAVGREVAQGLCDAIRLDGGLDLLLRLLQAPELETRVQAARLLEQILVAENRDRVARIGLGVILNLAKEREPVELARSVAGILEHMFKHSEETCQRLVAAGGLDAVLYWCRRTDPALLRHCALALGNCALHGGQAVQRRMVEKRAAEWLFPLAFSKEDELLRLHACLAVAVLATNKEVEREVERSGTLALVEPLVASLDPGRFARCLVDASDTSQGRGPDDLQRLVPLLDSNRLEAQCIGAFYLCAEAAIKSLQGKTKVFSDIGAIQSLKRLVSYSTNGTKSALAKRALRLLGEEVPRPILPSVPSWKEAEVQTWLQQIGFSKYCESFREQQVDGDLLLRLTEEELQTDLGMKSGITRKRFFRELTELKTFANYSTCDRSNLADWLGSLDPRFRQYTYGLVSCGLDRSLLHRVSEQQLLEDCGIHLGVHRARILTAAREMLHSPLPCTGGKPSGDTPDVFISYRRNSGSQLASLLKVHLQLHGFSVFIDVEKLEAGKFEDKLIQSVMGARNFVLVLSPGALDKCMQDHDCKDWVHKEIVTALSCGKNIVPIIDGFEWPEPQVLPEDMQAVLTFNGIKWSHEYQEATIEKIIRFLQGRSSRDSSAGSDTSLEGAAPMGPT
# [14] = viability loss with induced miR-34 in A549 – imaging, A549 dox-inducible miR-34, nuclei and caspase counts, primary screen (AID 1347080;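 active means compounds whose cell count with miR-34 switched on is under 0.7 times the count with it off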); conditions: A549 miR-34 inducible, Hoechst nuclei count, 48 h
# [15] = growth inhibition, single agent or in combination, cell-based, chromothripsis tumors, cisplatin or BGB combos (AID 1671449; in the data active means inhibition above about 80%;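 further: cells exposed for 96 hours; 0% = vehicle DMSO and 100% = killing by high DMSO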); conditions: LFS_MB_P medulloblastoma cells
# [16] = growth inhibition, single agent and combos, cell-based, chromothripsis tumors, cisplatin or BGB combos (AID 1671450; in the data active means inhibition above about 80%;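 further: cells exposed to compound for four days; 0% = vehicle DMSO and 100% = cell killing by high DMSO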); conditions: HDN33 neuroblastoma cells, stronger effect = higher value
# [17] = growth inhibition, single agents and combos, ICB984, cell-based, cisplatin or BGB combos, synergistic combos for chromothripsis tumors (AID 1671451; call rule not given here;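 further: cells exposed for 96 hours before readout; 0% = vehicle DMSO and 100% = killing by high DMSO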); conditions: ICB984 medulloblastoma cells, drug combinations, stronger effect = higher value
# [18] = growth inhibition, single agents and combos, HTB85, cell-based, BGB or cisplatin IC20 combos, synergistic combos for chromothripsis tumors (AID 1671453; in the data active means inhibition above about 80%;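 further: cells exposed for 96 hours before readout; 0% = vehicle DMSO and 100% = high DMSO killing control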); conditions: HTB85 osteosarcoma cells, drug combinations, stronger effect = higher value
# [19] = growth inhibition, MDA-MB-436, cell-based, BGB or cisplatin combos, synergistic combos for chromothripsis tumors (AID 1671458; call rule not given here;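 further: cells exposed for 96 hours; 0% = vehicle DMSO and 100% = killing by high DMSO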); conditions: MDA-MB-436 breast carcinoma growth inhibition, drug combinations, stronger effect = higher value
# [20] = measured here: epithelial PC-3E GFP cell survival
# [21] = measured here: mesenchymal TEM4-18 mCherry cell survival
# [22] = MELAS cybrid survival, CellTiter-Glo 48 h, stronger effect = higher value
# [23] = Rieske KO mouse fibroblast survival, CellTiter-Glo 72 h
# [24] = stronger effect = lower value, cell number ratio, induced over uninduced
# [25] = measured here: relative caspase fold change +Dox/-Dox
# [26] = measured here: total cells with miR-34 induction, stronger effect = lower value
# [27] = measured here: total cells without miR-34 induction
smiles,measurement,setting,value
NC(N)=NC(N)=NCCc1ccccc1,survival,[1],15 (inactive)
same,parasite load remaining,[2],-0.135% (inactive) and 69.8% (inactive) and 0.98% (inactive)
same,viability,[2],41.9% and 91.2% and 89.5%
same,nuclear beta-catenin stimulation,[3]; at 10 µM,0% (inactive)
same,nuclear beta-catenin stimulation,"[3]; stimulation, at 2 µM",1.1%
same,insulin secretion stimulation,[4],-0.2% (inactive)
same,viability decrease,[5],27.4% (inactive)
same,tube area decrease,[6],27.6% (inactive)
same,GLP1 secretion stimulation,[7],-0.4% (inactive)
same,inhibition of viability,[8],9.6% (inactive)
same,viability decrease (inhibition),[9],70.3% (active)
same,viability decrease (inhibition),[10],9.45% (inactive)
same,red/green cell ratio (normalised),[11],0.86 (inactive)
same,normalised cell number,[11]; [20],1.06
same,normalised cell number,[11]; [21],0.91
same,z-score,[12]; [22],-0.896 (inactive) and -0.373 (inactive) and -0.362 (inactive)
same,z-score,[12]; [23],-0.647 and 0.306 and -0.384
same,remaining NAD,[13],10 nM (inactive)
COc1cc2c(c(OC)c1OC)-c1ccc(OC)c(=O)cc1[C@@H](NC(C)=O)CC2,survival,[1],0.333 (inactive)
same,nuclear beta-catenin stimulation,[3]; at 10 µM,77.5% (active)
same,nuclear beta-catenin stimulation,"[3]; stimulation, at 2 µM",72.6%
same,insulin secretion stimulation,[4],2.2% (inactive)
same,viability decrease,[5],97.2% (active)
same,tube area decrease,[6],105% (active)
same,GLP1 secretion stimulation,[7],-3.6% (inactive)
same,inhibition of viability,[8],75% (active)
same,viability decrease (inhibition),[9],43.3% (inactive)
same,viability decrease (inhibition),[10],58.2% (active)
same,red/green cell ratio (normalised),[11],1.19 (inactive)
same,normalised cell number,[11]; [20],0.19
same,normalised cell number,[11]; [21],0.23
same,fold change,[14]; [24],1.43 (inactive) and 1.18 (inactive) and 0.984 (inactive)
same,fold change,[14]; [25],1.13 and 1.5 and 0.402
same,cell count,[14]; [26],1890 and 1930 and 1700
same,cell count,[14]; [27],1330 and 1630 and 1730
same,z-score,[12]; [22],-2.22 (inactive)
same,z-score,[12]; [23],-0.272
same,remaining NAD,[13],10 nM (inactive)
Nc1cc(C(Cl)=C(Cl)Cl)c(S(N)(=O)=O)cc1S(N)(=O)=O,survival,[1],8.08 (inactive)
same,parasite load remaining,[2],69.8% (inactive) and 78.4% (inactive) and 58% (inactive)
same,viability,[2],125% and 85.5% and 102%
same,nuclear beta-catenin stimulation,[3]; at 10 µM,3.8% (inactive)
same,nuclear beta-catenin stimulation,"[3]; stimulation, at 2 µM",4.2%
same,insulin secretion stimulation,[4],1.4% (inactive)
same,viability decrease,[5],19% (inactive)
same,tube area decrease,[6],7% (inactive)
same,GLP1 secretion stimulation,[7],12.7% (inactive)
same,inhibition of viability,[8],-3.03% (inactive)
same,viability decrease (inhibition),[9],-22% (inactive)
same,viability decrease (inhibition),[10],4.8% (inactive)
same,red/green cell ratio (normalised),[11],0.84 (inactive)
same,normalised cell number,[11]; [20],1.14
same,normalised cell number,[11]; [21],0.96
same,fold change,[14]; [24],0.893 (inactive) and 0.936 (inactive) and 0.859 (inactive)
same,fold change,[14]; [25],1.43 and 0.803 and 4.71
same,cell count,[14]; [26],8790 and 9570 and 11100
same,cell count,[14]; [27],9850 and 10200 and 12900
same,z-score,[12]; [22],-0.253 (inactive) and -0.139 (inactive)
same,z-score,[12]; [23],0.393 and 0.0455
same,remaining NAD,[13],10 nM (inactive)
N=C(N=C(N)N)N1CCOCC1,survival,[1],19.5 (inactive)
same,parasite load remaining,[2],19.9% (inactive) and 108% (inactive) and 72.1% (inactive)
same,viability,[2],51% and 98% and 255%
same,nuclear beta-catenin stimulation,[3]; at 10 µM,1.2% (inactive)
same,nuclear beta-catenin stimulation,"[3]; stimulation, at 2 µM",1.4%
same,insulin secretion stimulation,[4],-2.5% (inactive)
same,viability decrease,[5],-5.75% (inactive)
same,tube area decrease,[6],4.5% (inactive)
same,GLP1 secretion stimulation,[7],1.9% (inactive)
same,inhibition of viability,[8],14.6% (inactive)
same,viability decrease (inhibition),[9],34.4% (inactive)
same,viability decrease (inhibition),[10],4.15% (inactive)
same,red/green cell ratio (normalised),[11],0.95 (inactive)
same,normalised cell number,[11]; [20],0.9
same,normalised cell number,[11]; [21],0.86
same,z-score,[12]; [22],-0.354 (inactive) and -0.415 (inactive) and 0.363 (inactive)
same,z-score,[12]; [23],0.794 and 0.165 and 0.626
same,remaining NAD,[13],10 nM (inactive)
same,inhibition,"[15]; at 0.5 µM, stronger effect = higher value",0.66% (inactive)
same,inhibition,"[15]; measured here: combination with BGB IC20, at 0.005 µM",31.7%
same,inhibition,"[15]; measured here: combination with BGB IC40, at 0.005 µM",-13.4%
same,inhibition,"[15]; measured here: combination with BGB IC40, at 0.05 µM",-9.47%
same,inhibition,"[15]; measured here: combination with cisplatin, at 0.5 µM, stronger effect = higher value",66.2%
same,inhibition,"[15]; measured here: combination with cisplatin, at 5 µM, stronger effect = higher value",-1.14%
same,inhibition,"[16]; BGB combo, at 5 µM",12.3%
same,inhibition,[16]; at 0.5 µM,-2.43% (inactive)
same,inhibition,"[16]; cisplatin combo, at 5 µM",9.3%
same,inhibition,"[16]; measured here: with BGB IC20 combination, at 0.5 µM",-2.61%
same,inhibition,"[16]; measured here: with cisplatin IC20 combination, at 0.5 µM",-1.22%
same,inhibition,"[16]; single agent, at 5 µM",6.99%
same,inhibition,"[17]; BGB IC20 combo, at 0.005 µM",3.73%
same,inhibition,"[17]; BGB IC40 combo, at 0.005 µM",-7.45%
same,inhibition,"[17]; BGB IC40 combo, at 0.05 µM",-3.82%
same,inhibition,[17]; at 0.5 µM,-14.1% (inactive)
same,inhibition,"[17]; cisplatin combo, at 0.05 µM",-6.72%
same,inhibition,"[17]; cisplatin combo, at 0.5 µM",-17.9%
same,inhibition,"[17]; cisplatin combo, at 5 µM",-29%
same,inhibition,"[17]; measured here: 5 uM single agent, at 5 µM",-1.94%
same,inhibition,[18]; at 0.5 µM,-5.39% (inactive)
same,inhibition,"[18]; measured here: with BGB IC20, at 0.5 µM",1.31%
same,inhibition,"[18]; measured here: with BGB IC20, at 5 µM",-31%
same,inhibition,"[18]; measured here: with cisplatin IC20, at 0.5 µM",-27.9%
same,inhibition,"[18]; measured here: with cisplatin IC20, at 5 µM",-17.8%
same,inhibition,"[18]; single agent, at 5 µM",-7.35%
same,inhibition,[19]; at 0.5 µM,-3.31% (inactive)
same,inhibition,"[19]; measured here: BGB combination, at 0.5 µM",-4.36%
same,inhibition,"[19]; measured here: BGB combination, at 5 µM",-6.45%
same,inhibition,"[19]; measured here: cisplatin combination, at 0.5 µM",-3.15%
same,inhibition,"[19]; measured here: cisplatin combination, at 5 µM",-8.98%

# Reference: PubChem BioAssay
